Hits are enriched below; roughly 1.2% of the tested compounds scored in any of these assays.
C2C12 statin = suppression of simvastatin myotoxicity | 330,000 compounds, 0.78% hits | C2C12 myotubes + simvastatin, ATP luminescence, 48 h; scaled: DMSO 0, geranylgeraniol control 100 | rescue of ATP level, % at 7.49 µM;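 active = mean ATP rescue above about 67%, or every replicate alone reaching that limit, limit read from the data, passing the limit was not always enough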;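 also: myotubes were challenged with 10 µM simvastatin during compound exposure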
NSD2 HMT inh = inhibitors of human histone methyltransferase NSD2 | AID 743445 | NSD2 peptide methylation, AlphaScreen, 120 min | O96028 | 310,000 compounds, 0.54% hits | inhibition, % at 12.5 µM; in the data active = inhibition above about 50%
Target sequence (O96028 whole entry, looked up): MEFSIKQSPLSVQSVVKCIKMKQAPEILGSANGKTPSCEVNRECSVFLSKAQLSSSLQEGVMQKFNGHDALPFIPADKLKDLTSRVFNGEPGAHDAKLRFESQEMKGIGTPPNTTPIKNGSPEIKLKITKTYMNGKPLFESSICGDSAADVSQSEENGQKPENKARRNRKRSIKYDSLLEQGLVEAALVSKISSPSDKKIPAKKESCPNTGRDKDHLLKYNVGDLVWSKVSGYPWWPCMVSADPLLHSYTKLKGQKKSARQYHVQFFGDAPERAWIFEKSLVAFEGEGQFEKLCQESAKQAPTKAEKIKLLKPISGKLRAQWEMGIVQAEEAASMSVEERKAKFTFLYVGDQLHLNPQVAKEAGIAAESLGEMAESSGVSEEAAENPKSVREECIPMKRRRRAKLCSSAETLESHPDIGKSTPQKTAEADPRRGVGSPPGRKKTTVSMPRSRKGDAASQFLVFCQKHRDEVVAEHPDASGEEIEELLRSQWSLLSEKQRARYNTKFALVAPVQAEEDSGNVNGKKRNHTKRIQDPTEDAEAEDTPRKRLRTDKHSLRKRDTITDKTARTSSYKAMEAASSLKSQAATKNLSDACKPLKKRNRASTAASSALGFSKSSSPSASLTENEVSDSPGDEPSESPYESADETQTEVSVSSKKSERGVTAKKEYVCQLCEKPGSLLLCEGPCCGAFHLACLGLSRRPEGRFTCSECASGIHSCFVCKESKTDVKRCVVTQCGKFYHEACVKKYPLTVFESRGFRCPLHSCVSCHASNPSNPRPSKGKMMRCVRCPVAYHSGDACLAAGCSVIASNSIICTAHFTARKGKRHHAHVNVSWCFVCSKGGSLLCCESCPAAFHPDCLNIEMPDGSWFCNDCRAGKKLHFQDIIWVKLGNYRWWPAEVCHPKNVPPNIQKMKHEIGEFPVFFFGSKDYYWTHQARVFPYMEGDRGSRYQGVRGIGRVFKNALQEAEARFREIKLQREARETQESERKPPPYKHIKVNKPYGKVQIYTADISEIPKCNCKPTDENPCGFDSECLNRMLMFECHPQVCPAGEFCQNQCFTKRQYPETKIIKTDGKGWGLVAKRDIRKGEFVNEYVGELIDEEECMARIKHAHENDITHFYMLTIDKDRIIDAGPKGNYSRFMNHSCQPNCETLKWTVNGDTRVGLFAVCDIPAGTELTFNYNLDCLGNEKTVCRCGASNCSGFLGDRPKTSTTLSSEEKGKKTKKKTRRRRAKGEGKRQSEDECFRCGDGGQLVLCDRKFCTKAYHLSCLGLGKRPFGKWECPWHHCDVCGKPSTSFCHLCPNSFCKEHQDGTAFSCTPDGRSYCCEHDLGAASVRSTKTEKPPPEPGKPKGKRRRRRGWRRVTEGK
miR-122 sensor = miR-122 inhibition in Huh7 cells; Huh7 miR-122 Renilla luciferase sensor, 48 h; neutral wells = 0, positive control = 100; activation (reporter increase), % at 12.5 µM; 340,000 compounds, 0.3% hits;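 active = mean replicate activation score at least 90 and every replicate individually at or above 90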;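 also: higher luciferase means less miR-122 activity so hits act as miR-122 inhibitors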
PglD DTNB = inhibitors of Campylobacter jejuni PglD acetyltransferase; 360,000 compounds, 0.098% hits; inhibition, % at 12.5 µM; purified PglD enzyme, DTNB colorimetric CoA detection; in the data active = inhibition above about 16%, passing the limit was not always enough
* marks the source's active call; other numbers are inactive results; / = not tested or not shown; [ ] = dose if it differs, or a comment.

SMILES	C2C12 statin	NSD2 HMT inh	miR-122 sensor	PglD DTNB
ClC(Br)=C(n1cnc2ccccc21)n1cnc2ccccc21	90.0*	0.5	-6.4	6.2
COc1cc(/C=C2/C(=O)c3cccc([N+](=O)[O-])c3C2=O)c(Br)cc1O	10.0	54.6*	12.2	/
COCC#Cc1cnc2c(c1)C(=O)N([C@H](C)CO)C[C@H](C)[C@@H](CN(C)C(=O)CN1CCOCC1)O2	5.4	/	-6.2[16.7 µM]	-1.6
Cc1cc(C)c(C)c(S(=O)(=O)NCc2ccncc2)c1C	-3.0	-1.7	122.1*	/
CC(=O)NC(c1cc(Cl)c2cccnc2c1O)C(C)C (configuration not stated)	80.7*	/	-19.6	1.1
CNc1ccc(Br)cc(C(=O)/C=C/c2ccc3c(c2)OCO3)c1=O	11.4	15.2	5.7	-5.6
C[C@@H]1CN([C@H](C)CO)C(=O)Cc2cc(NS(=O)(=O)c3ccc(F)cc3)ccc2O[C@H]1CN(C)S(=O)(=O)c1ccc(F)cc1	-6.4	/	16.5[16.7 µM]	0.1
CCC(CC)NC(=O)COC(=O)c1ccc(OCC(=O)Nc2ccccc2OC)c(OC)c1	66.6*	-1.5	-9.5	3.0
Cc1ccc2[nH]c(CNC(=O)C3CCCCC3)cc2c1	-4.5	-0.6	135.1*	-2.6
COc1ccc(-c2cc(C)no2)cc1S(=O)(=O)NCC(C)c1ccccc1 (configuration not stated)	-2.3	3.0	148.2*	-0.4
O=C(C(c1ccccc1)c1ccccc1)N1CCOCC1	-5.5	-1.6	213.5*	-3.5
c1cnc2ccc(C(c3nnnn3C3CCCC3)N3CCN(c4nc5ccccc5s4)CC3)cc2c1 (configuration not stated)	122.2*	1.1	11.0	-0.4
CC1CN(Cc2c(O)ccc3c2oc(=O)c2ccccc23)CC(C)O1 (configuration not stated)	10.0	97.5*	-4.1	3.4
CCC1(C)Nc2ccccc2C(=O)N1O (configuration not stated)	117.8*	2.4	10.4	1.8
Cc1ccc(NS(=O)(=O)c2cc(C(=O)NCCSc3ccc(C)cc3)ccc2C)cc1	24.1	-4.5	114.8*	2.2
O=C(c1ccc(=O)oc1)N1CCCc2ccccc21	28.8	91.7*	-1.9	7.6
Cc1nn(-c2ccccc2)c(Cl)c1C(=O)Nc1nnc(C2CCCCC2)s1	/	1.1	4.4	0.6
CCN(CC)CCCOc1nc(C)nc2c1oc1ccccc12	-0.9	64.5*	-17.2	-6.2
CCOC(=O)c1sc(NC(=O)C2CC2)nc1C	-11.2	/	9.9	/
Cc1ccc(SCCNC(=O)c2ccc(C)c(S(=O)(=O)Nc3cccc(C)c3)c2)cc1	49.0	0.6	105.1*	-2.3
C=CCOc1ccc(C2NC(=S)NC(C)=C2C(=O)c2ccccc2)cc1OC (configuration not stated)	/	2.3	/	/
C[C@@H]1CCCCO[C@@H](CN(C)C(=O)Nc2ccccc2)[C@H](C)CN([C@H](C)CO)C(=O)c2cc(NC(=O)c3ccncc3)ccc2O1	/	/	-6.7[16.7 µM]	1.6
O=C(C1CCCCC1)N1C[C@H]2[C@@H](c3ccccc31)[C@@H](CO)N2C(=O)c1ccccc1	-11.2	/	260.0*[16.7 µM]	4.8
CCOC(=O)Nc1ccc(C)cc1Br	107.8*	-3.3	-0.9	-4.1
COc1ccc(C(=O)N2C[C@@H]3[C@H](c4ccccc42)[C@H](CO)N3Cc2ccccc2Cl)cc1	3.4	/	194.2*[16.7 µM]	0.0
SMILES	C2C12 statin	NSD2 HMT inh	miR-122 sensor	PglD DTNB
CCN(CC)C(=O)c1ccccc1NC(=O)c1cccc(S(=O)(=O)N(CC)CC)c1	-5.2	0.5	-4.1	/
N#Cc1ccc(C(=O)NCC(c2ccco2)N2CCCCC2)cc1 (configuration not stated)	124.0*	-0.9	-5.1	0.3
O=C(CN1CCN(c2ccccn2)CC1)Nc1ccc(F)cc1	115.7*	-5.0	-5.0	5.4
C[C@@H]1CN([C@@H](C)CO)S(=O)(=O)c2ccc(C#CC3CCCC3)cc2O[C@H]1CN(C)C(=O)Cc1ccccc1	-29.0	/	108.1*[16.7 µM]	6.2
O=C(CN1CCN(c2ccccn2)CC1)NCCc1ccccc1	111.2*	-0.7	0.0	-3.9
COC(=O)c1ccccc1NC(=O)c1ccccc1OC	123.6*	-9.3	-1.5	-6.2
CN1C(=O)c2cc(NC(=O)Cc3cccs3)ccc2OC[C@@H]2O[C@H](CC(=O)NCc3ccc(-c4ccccc4)cc3)CC[C@@H]21	-1.9	/	188.3*[16.7 µM]	-2.0
C[C@@H]1CN([C@H](C)CO)C(=O)Cc2cc(NS(C)(=O)=O)ccc2O[C@H]1CN(C)C(=O)Nc1ccc(F)cc1	3.9	/	-0.1[16.7 µM]	1.1
N#Cc1ccc(-c2nnnn2-c2ccc3c(c2)OCO3)cc1	106.7*	0.3	-8.2	-1.6
CC(C)C#Cc1cnc2c(c1)C(=O)N([C@@H](C)CO)C[C@H](C)[C@@H](CN(C)Cc1cncnc1)O2	-3.6	/	0.1[16.7 µM]	-3.6
Cc1cc(C(O)c2ncc(-c3ccccc3)[nH]2)ccc1F (configuration not stated)	-2.2	23.1	157.9*	0.6
Nc1c(C(=O)NCc2ccccc2)c2nc3ccccc3nc2n1CCCN1CCOCC1	/	-27.0	/	/
O=C(Nc1ccc(S(=O)(=O)N2CCCC2)cc1)c1ccc([N+](=O)[O-])o1	31.0	3.7	40.9	-2.0
COc1ccc(Cl)cc1NC(=O)CN1C(=O)CCS(=O)(=O)c2ccccc21	2.4	-0.4	/	-0.6
COc1ccc(NS(=O)(=O)c2c(C)cc(C)cc2C)cc1	/	10.8	43.1	3.5
O=C1c2ccccc2-c2onc3ccc(Oc4ccccc4)c1c23	100.2*	2.8	-11.3	-0.2
O=C(C[C@@H]1CC[C@H]2[C@@H](COC[C@H](O)CN2S(=O)(=O)c2ccc(F)cc2)O1)N[C@@H]1CCN(Cc2ccccc2)C1	-0.4	/	-4.5[16.7 µM]	-0.1
O=C(COc1ccc2ccccc2c1)NNC(=O)Cc1cccc2ccccc12	114.2*	18.0	-4.0	-2.7
Cc1ccc(F)cc1NC(=O)N1CCN(c2ccnc3cc(Cl)ccc23)CC1	/	0.0	-2.9	-7.5
COc1cccc(S(=O)(=O)N[C@H]2C=C[C@@H](CC(=O)NCc3ccc(F)cc3)O[C@H]2CO)c1	13.5	/	/	-0.6
N/C(=N\OC(=O)c1cccc(Br)c1)c1ccc(Br)cc1	95.8*	-1.6	8.0	-10.9
CC(C)CC#Cc1cnc2c(c1)C(=O)N([C@H](C)CO)C[C@@H](C)[C@@H](CN(C)C(=O)Cc1cccnc1)O2	-7.8	/	-4.3[16.7 µM]	-1.8
CCC(C(=O)Nc1ccc(C)cn1)c1ccccc1 (configuration not stated)	/	1.4	/	/
COc1cccc(/C=C/c2n[nH]c(=O)c(C#N)c2C)c1	93.7*	2.6	-3.5	4.3
C[C@@H]1CN([C@H](C)CO)C(=O)Cc2cc(NC(=O)Nc3cccc4ccccc34)ccc2O[C@H]1CN(C)CC1CCCCC1	75.0*	/	-1.7[16.7 µM]	1.3

Screening results: PubChem BioAssay, Broad Institute
